Results on 25 compounds are retold here after PubChem BioAssay (NCI).

“And” between values parts separate entries of the source, which are not always exact repeats. Identical values can stand only once. The panel holds about 83,000 compounds, 20% with a hit somewhere; the sample as a whole holds those more often.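 Interpretation: 100, growth as untreated; towards 0, rising growth inhibition; 0, no net growth; 0 to -100, cell death. Compounds scoring below 10 were considered active.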 A number with no mark means an inactive call. The source made the active and inactive calls.

What all share (experiment): NCI-60 one-dose screen, 48 h (100 = growth as untreated, 0 = no growth, -100 = all killed)
Common to all, as to conditions: 10 µM unless noted

Assay [1] has as its system NCI-H23 lung.
Assay [2] relates to NCI-H226 lung.
In assay [3] the test system is NCI-H322M lung.
Assay [4] relates to HOP-62 NSCLC.
Assay [5] concerns NCI-H460 lung.
In assay [6] the test system is HOP-92 NSCLC.
The subject of assay [7] is NCI-H522 lung.
Assay [8] relates to A549/ATCC NSCLC.
Assay [9] deals with 786-0 renal.
Assay [10] relates to COLO 205 colon.

Take `O=C(Nc1ccccc1)c1cc(Cl)ccc1O`: the growth in assay [1] is 53%; in assay [2], 74%; in assay [3], 83.1%; in [4], 63.5%; in assay [5] it was 37.4%; in assay [6], 14.5%. Besides, the growth in [7] is 10.3%; in assay [8], 33.7%; in [9] it was 59.7%; in assay [10], 109%.
On to `O=Nc1ccccc1N=O`, for which the growth in assay [1] is 71.9%; in assay [2] it was 88.5%; in [3], 84.2%; in assay [4], 96%; in assay [5] it was 93.5%; in assay [6], 107%. In addition, the growth in [7] was -60.8% (active); in assay [8] it was 86.2%; in [9], 116%; in assay [10] it was 83.4%.
Consider `CN(Cc1cnc2nc(N)nc(N)c2n1)c1ccc(C(=O)NC(CCC(=O)O)C(=O)O)cc1` (stereo not given), for which the growth was 23.4% in assay [1]; 30.2% in [2]; 48.6% in assay [3]; 43% in [4]; 16.4% in assay [5]; 37.1% in assay [6]. The growth was 29.2% in [7], 19.8% in assay [8], 13.7% in assay [9] and 58.5% in assay [10].
Regarding `c1ccc2c(c1)Nc1cc3ccccc3cc1N2`, the growth was 30.3% in assay [1]; 80.5% in [2]; 48.5% in assay [3]; 41.4% in [4]; 51.7% in [5]; 85% in assay [6]. Besides, the growth in [7] was -14.7% (active); in assay [8], 41.5%; in [9], 66.6%; in [10] it was -43.7% (active).
As to `N[C@H](C(=O)O)[C@@H]1CC(Cl)=NO1`, the growth was 22.8% [20 µM] in assay [1]; 38.1% [20 µM] in [2]; 37.2% [20 µM] in assay [3]; 26.1% [20 µM] in assay [4]; 7.07% [20 µM] (active) in assay [5]; 63.6% [20 µM] in [6]. The growth in assay [7] was 25.4% [20 µM]; in [8], 19.1% [20 µM]; in [9], 24.2% [20 µM]; in assay [10] it was 33.5% [20 µM].
For `CN=C(N)N/N=C(\C)c1ccc2c(c1)Cc1cc(/C(C)=N/NC(N)=NC)ccc1-2`, the growth was -56.6% (active) in [1]; -61.2% (active) in [2]; -1.93% (active) in [3]; -82.7% (active) in [4]; -69.9% (active) in assay [5]; 13.5% in [6]. For the same compound, the growth in [7] is -35% (active); in assay [8], -17.6% (active); in assay [9], -49.7% (active); in assay [10], -67.1% (active).
For the compound `CCOC(=O)c1c(C)[nH]c(CO)c1C`, the growth was 99.1% in assay [1]; 114% in assay [2]; 94.9% in assay [3]; 93.9% in assay [4]; 110% in assay [5]; 101% in assay [6]. Further, the growth in assay [7] was 84.3%; in assay [8], 90.7%; in assay [9] it was 106%; in [10], 104%.
In the case of `Oc1c(Cl)c2ccccc2c2ccccc12`, the growth in assay [1] was 103%; in assay [2] it was 99.7%; in assay [3] it was 100%; in assay [4], 128%; in assay [5], 116%; in assay [6], 109%. The growth was 44.3% in assay [7], 103% in assay [8], 109% in [9] and 113% in assay [10].
For `Nc1ccc(SSc2ccc(N)cc2)cc1`, the growth in assay [1] was 89.9%; in assay [2], 103%; in [3], 92.5%; in assay [4] it was 114%; in assay [5] it was 100%; in assay [6], 103%. For the same compound, the growth was 84.1% in assay [7], 77.7% in assay [8], 100% in assay [9] and 106% in assay [10].
As to `C[n+]1c(/C=C/c2ccc([N+](=O)[O-])cc2)ccc2ccccc21`, the growth was 90.4% in assay [1]; 87.9% in [2]; 111% in assay [3]; 97.4% in assay [4]; 106% in assay [5]; 110% in [6]. Further, the growth is 102% in [7], 75.7% in assay [8], 111% in assay [9] and 101% in [10].
Consider `N#CSCc1c(Cl)cccc1Cl`, for which the growth in assay [1] was 34.7%; in assay [2], 99.3%; in assay [3] it was 97.9%; in assay [4], 79.1%; in [5], 106%; in [6], 53.7%. Further, the growth in assay [7] is 43.8%; in assay [8] it was 97.6%; in [9] it was 71.5%; in assay [10] it was 49.6%.
`O[C@H]1[C@H]2c3cc4c(cc3CN3CCC(=C[C@@H]1O)[C@H]23)OCO4`: the growth is 15.3% in assay [1]; 15.3% in assay [2]; 18.5% in [3]; 26.5% in assay [4]; 18.4% in [5]; -3.91% (active) in [6]. The growth in assay [7] was 25%; in assay [8] it was 19.1%; in assay [9] it was 31.9%; in assay [10] it was 9.67% (active).
For the compound `O=C1c2ccccc2C(=O)c2sc(Nc3cccc(Cl)c3)nc21`, the growth in assay [1] was -51.4% (active); in [2], -44.3% (active); in assay [3], 64.5%; in assay [4], -77.3% (active); in assay [5], 72.1%; in assay [6], 65.2%. For the same compound, the growth was -32% (active) in assay [7], 30.7% in assay [8], 8.79% (active) in [9] and 84.7% in [10].
With `N#Cc1ccc([N+](=O)[O-])o1`, the growth was 112% in [1]; 94.1% in assay [2]; 106% in assay [3]; 96.7% in [4]; 107% in assay [5]; 93.1% in assay [6]. The growth in assay [7] was 77.1%; in [8], 75.7%; in assay [9], 102%; in [10] it was 104%.
For the compound `CCCCCCCCCCCCCCCCCCOP(=O)([O-])OC1CC[N+](C)(C)CC1`, the growth is 76.2% and 60.8% in assay [1]; 48.9% and 18.8% in [2]; 59.2% and 40% in [3]; 5.84% (active) and -72.5% (active) in [4]; 1.19% (active) and -34.8% (active) in [5]; -25.3% (active) in assay [6]. Besides, the growth in [7] was -52.1% (active) and -87.8% (active); in assay [8], 17.1% and 38.2%; in assay [9], -28.4% (active) and -54.9% (active); in assay [10] it was -34.2% (active) and -30.8% (active).
With `O=C1C2=C(Nc3cc([N+](=O)[O-])ccc3N2)OC1c1c2ccccc2cc2ccccc12` (stereo not given), the growth in assay [1] is 51.7%; in assay [2] it was 82.9%; in assay [3], 71.8%; in [4], 88%; in [5], 46%; in assay [6], 44.1%. In addition, the growth was 24% in assay [7], 71.1% in assay [8], 48.3% in [9] and 118% in [10].
Turning to `CN(C)c1ccc(C(=C2C=CC(=[N+](C)C)C=C2)c2ccc(N(C)C)cc2)cc1` (tested in a mixture with another compound), the growth in [1] is -49% (active); in assay [2] it was -60% (active); in assay [3] it was -27.7% (active); in assay [4] it was -34.2% (active); in [5], -75.1% (active); in [6], -66.8% (active). In addition, the growth in assay [7] is -47% (active); in [8], -18.2% (active); in assay [9], -90.4% (active); in assay [10], -97.7% (active).
Turning to `Cc1ccnc(NC(c2ccccc2)c2ccc3cccnc3c2O)c1` (stereo not given), the growth in assay [1] is 47.8%; in assay [2], 57.8%; in assay [3] it was 38.4%; in assay [4] it was 54.1%; in assay [5], 5.96% (active); in [6], 67.8%. In addition, the growth is 7.12% (active) in assay [7], 39% in assay [8], 34.1% in assay [9] and 36.8% in [10].
With `O=C(Nc1ccc(F)cc1)ON=C1CCCCC1`, the growth is 110% [100 µM] in [1]; 96.9% [100 µM] in [2]; 101% [100 µM] in assay [3]; 112% [100 µM] in [4]; 104% [100 µM] in [5]; 108% [100 µM] in [6]. Also, the growth in assay [7] is 93.3% [100 µM]; in assay [8], 94.1% [100 µM]; in assay [9] it was 87.6% [100 µM]; in assay [10], 125% [100 µM].
`NC(N)=N/N=C/c1ccc([N+](=O)[O-])o1`: the growth in assay [1] is 65.5%; in assay [2], 100%; in [3], 87.2%; in assay [4] it was 113%; in assay [5] it was 80.2%; in assay [6], 106%. The growth is 70.1% in assay [7], 80.2% in assay [8], 98% in assay [9] and 3.2% (active) in assay [10].
In the case of `O=C1OCc2cccc3cccc1c23`, the growth in assay [1] was 101%; in assay [2] it was 91.4%; in assay [3], 119%; in assay [4], 113%; in assay [5] it was 104%; in assay [6], 80.8%. The growth in [7] is 108%; in [8] it was 78.9%; in assay [9], 110%; in assay [10] it was 115%.
As for `Cn1c2ccccc2c2nnc(N/N=C/c3ccccn3)nc21`, the growth in assay [1] is 19.3%; in assay [2] it was 5.03% (active); in assay [3] it was 11.8%; in assay [4] it was 4.96% (active); in [5], -11.5% (active); in assay [6], 14.5%. The growth is 18.2% in assay [7], 21.1% in assay [8], -21.6% (active) in assay [9] and -8.79% (active) in assay [10].
For `CCOC(=O)/C=C/c1ccc([N+](=O)[O-])o1`, the growth was 73.7% in [1]; 20.2% in assay [2]; 96% in assay [3]; 112% in assay [4]; 95.6% in [5]; 47.6% in assay [6]. Further, the growth in assay [7] is -55.1% (active); in [8], 96.4%; in assay [9], 75.8%; in [10], 40.9%.
As to `COc1ccc2nc3cc(Cl)ccc3c(NCCNc3c4ccc(Cl)cc4nc4ccc(OC)cc34)c2c1`, the growth in [1] was -73% (active); in assay [2] it was -54.7% (active); in assay [3], -86.6% (active); in assay [4] it was -80.4% (active); in assay [5] it was -68.7% (active); in assay [6], -72.7% (active). The growth in [7] was -90.7% (active); in assay [8], -74.5% (active); in [9] it was -88% (active); in assay [10], -74.9% (active).
For `O=[N+]([O-])c1ccc(N=Nc2ccc(O)cc2O)cc1`, the growth in assay [1] was 55.1%; in assay [2], 60.6%; in assay [3], 84.8%; in assay [4], 93.6%; in assay [5], 66%; in [6], -18.1% (active). Moreover, the growth in assay [7] is 19.5%; in assay [8] it was 62.6%; in assay [9], 51.3%; in assay [10], 41.4%.
